# Measured values from PubChem BioAssay AID1159580 (chemical genetic matrix, 2015).
# Where “and” joins values, the source holds several entries; their conditions need not be identical. Equal values may be shown once. The campaign covered roughly 5,500 compounds. About 2,000 (36%) were called active. Another 18% or so got no clear call; they are omitted. The list shows a part of the results. Values without a mark were called inactive. Cut-off read from the data, not from the text of the source: active = normalized growth mostly below about 0.91 (no sharp cut-off); inconclusive = no clear call, values can overlap the other calls; inactive = mostly above about 0.92.
# Experiment: chemical genetic growth profiling, strain panel (AID 1159580);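 note: tested at 20 µM; growth read once vehicle control cultures reached saturation at 30 °C; 1 = growth at the plate median or of vehicle wells; lower values mean less growth of the strain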
# Details: S. cerevisiae deletion strains, growth OD
smiles,measurement,setting,value
COc1ccc(CCN2CCC(Nc3nc4ccccc4n3Cc3ccc(F)cc3)CC2)cc1,normalized growth,"locus YAL021C, strain ccr4, active compounds read low",0.721 (active)
same,normalized growth,"locus YAL026C, strain drs2, active compounds read low",0.783 (active)
same,normalized growth,"locus YAL030W, strain snc1, active compounds read low",0.988
same,normalized growth,"locus YBL061C, strain skt5, active compounds read low",0.969
same,normalized growth,"locus YBR009C, strain hhf1, active compounds read low",0.936
same,normalized growth,"locus YBR021W, strain FUR4, active compounds read low",0.821 (active)
same,normalized growth,"locus YBR023C, strain chs3, active compounds read low",0.959
same,normalized growth,"locus YBR171W, strain sec66, active compounds read low",0.992
same,normalized growth,"locus YBR229C, strain ROT2, active compounds read low",0.972
same,normalized growth,"locus YBR231C, strain swc5, active compounds read low",0.981
same,normalized growth,"locus YBR279W, strain paf1, active compounds read low",0.954
same,normalized growth,"locus YCL011C, strain gbp2, active compounds read low",0.935
same,normalized growth,"locus YCL016C, strain dcc1, active compounds read low",0.919
same,normalized growth,"locus YCL029C, strain bik1, active compounds read low",0.983
same,normalized growth,"locus YCL061C, strain MRC1, active compounds read low",0.96
same,normalized growth,"locus YCL069W, strain vba3, active compounds read low",0.953
same,normalized growth,"locus YCR088W, strain abp1, active compounds read low",0.924
same,normalized growth,"locus YDL005C, strain med2, active compounds read low",0.967
same,normalized growth,"locus YDL035C, strain GPR1, active compounds read low",0.972
same,normalized growth,"locus YDL040C, strain nat1, active compounds read low",0.985
same,normalized growth,"locus YDL074C, strain BRE1, active compounds read low",0.935
same,normalized growth,"locus YDL101C, strain DUN1, active compounds read low",0.984
same,normalized growth,"locus YDL134C, strain PPH21, active compounds read low",0.983
same,normalized growth,"locus YDL185W, strain tfp1, active compounds read low",0.984
same,normalized growth,"locus YDL192W, strain arf1, active compounds read low",0.986
same,normalized growth,"locus YDR001C, strain nth1, active compounds read low",0.972
same,normalized growth,"locus YDR069C, strain doa4, active compounds read low",0.874 (active)
same,normalized growth,"locus YDR101C, strain arx1, active compounds read low",0.992
same,normalized growth,"locus YDR137W, strain rgp1, active compounds read low",1.18 [resistant] (active)
same,normalized growth,"locus YDR150W, strain NUM1, active compounds read low",1
same,normalized growth,"locus YDR159W, strain sac3, active compounds read low",0.986
same,normalized growth,"locus YDR162C, strain NBP2, active compounds read low",0.986
same,normalized growth,"locus YDR195W, strain ref2",0.971
same,normalized growth,"locus YDR297W, strain sur2, active compounds read low",0.999
same,normalized growth,"locus YDR318W, strain mcm21, active compounds read low",0.984
same,normalized growth,"locus YDR334W, strain swr1, active compounds read low",0.979
same,normalized growth,"locus YDR335W, strain msn5, active compounds read low",0.959
same,normalized growth,"locus YDR388W, active compounds read low",0.687 (active)
same,normalized growth,"locus YDR392W, strain spt3, active compounds read low",0.742
same,normalized growth,"locus YDR502C, strain sam2, active compounds read low",0.977
same,normalized growth,"locus YEL003W, strain gim4, active compounds read low",0.96
same,normalized growth,"locus YEL037C, strain rad23, active compounds read low",0.867 (active)
same,normalized growth,"locus YEL061C, strain CIN8 (second series), active compounds read low",0.981
same,normalized growth,"locus YEL061C, strain CIN8, active compounds read low",0.993
same,normalized growth,"locus YER015W, strain faa2, active compounds read low",0.93
same,normalized growth,"locus YER016W, strain bim1, active compounds read low",0.911 (active)
same,normalized growth,"locus YER110C, active compounds read low",0.992
same,normalized growth,"locus YER111C, strain swi4, active compounds read low",0.962
same,normalized growth,"locus YER155C, strain BEM2 (second series), active compounds read low",0.822 (active)
same,normalized growth,"locus YER155C, strain BEM2, active compounds read low",0.991
same,normalized growth,"locus YER167W, strain BCK2, active compounds read low",0.973
same,normalized growth,"locus YFR010W, strain ubp6, active compounds read low",0.838 (active)
same,normalized growth,"locus YGL078C, strain dbp3, active compounds read low",0.985
same,normalized growth,"locus YGL086W, strain mad1, active compounds read low",1.02
same,normalized growth,"locus YGL167C, strain pmr1, active compounds read low",1
same,normalized growth,"locus YGL173C, strain kem1, active compounds read low",0.982
same,normalized growth,"locus YGL227W, strain vid30, active compounds read low",0.981
same,normalized growth,"locus YGL240W, strain doc1, active compounds read low",0.978
same,normalized growth,"locus YGL248W, strain PDE1, active compounds read low",0.985
same,normalized growth,"locus YGL253W, strain hxk2, active compounds read low",0.904 (active)
same,normalized growth,"locus YGR135W, strain pre9, active compounds read low",0.877 (active)
same,normalized growth,"locus YGR229C, strain SMI1, active compounds read low",0.971
same,normalized growth,"locus YGR252W, strain gcn5, active compounds read low",0.9
same,normalized growth,"locus YHR013C, strain ard1, active compounds read low",0.857
same,normalized growth,"locus YHR027C, strain rpn1, active compounds read low",0.954
same,normalized growth,"locus YHR030C, strain SLT2, active compounds read low",0.997 and 0.996
same,normalized growth,"locus YHR079C, strain IRE1 (second series), active compounds read low",0.984
same,normalized growth,"locus YHR079C, strain IRE1, active compounds read low",0.972
same,normalized growth,"locus YHR094C, strain hxt1, active compounds read low",0.986
same,normalized growth,"locus YHR129C, strain ARP1, active compounds read low",0.988
same,normalized growth,"locus YHR142W, strain chs7, active compounds read low",0.888
same,normalized growth,"locus YHR200W, strain rpn10, active compounds read low",0.994
same,normalized growth,"locus YIL066C, strain RNR3, active compounds read low",0.974
same,normalized growth,"locus YIL073C, strain SPO22, active compounds read low",1.74 [resistant] (active)
same,normalized growth,"locus YIL125W, strain kgd1, active compounds read low",0.993
same,normalized growth,"locus YIR030C, strain dcg1, active compounds read low",0.99
same,normalized growth,"locus YJL092W, strain hpr5, active compounds read low",0.917 (active)
same,normalized growth,"locus YJL095W, strain BCK1 (second series), active compounds read low",0.991
same,normalized growth,"locus YJL095W, strain BCK1, active compounds read low",0.923 and 0.988
same,normalized growth,"locus YJL115W, strain asf1, active compounds read low",0.976
same,normalized growth,"locus YJL129C, strain trk1, active compounds read low",0.972
same,normalized growth,"locus YJL134W, strain LCB3, active compounds read low",0.998
same,normalized growth,"locus YJL154C, strain vps35, active compounds read low",0.962
same,normalized growth,"locus YJL164C, strain tpk1, active compounds read low",0.957
same,normalized growth,"locus YJL166W, strain qcr8, active compounds read low",0.974
same,normalized growth,"locus YJL168C, strain set2, active compounds read low",0.994
same,normalized growth,"locus YJL187C, strain SWE1 (second series), active compounds read low",0.976
same,normalized growth,"locus YJL187C, strain SWE1, active compounds read low",0.982
same,normalized growth,"locus YJR043C, strain POL32, active compounds read low",0.998
